Screening data: PubChem, National Center for Advancing Translational Sciences (NCATS)
JMJD2A Tudor: inhibitors of human JMJD2A Tudor domain; Potency, µM (top dose mostly 114 µM), without a hit: top-dose activity change, negative = inhibition, most hits filed as inhibitors; AID 504339; AlphaScreen JMJD2A-Tudor / H3K4me3 peptide binding; O75164; actives 4.4% (n = 390,000); further: on the % scale 0 is the no-effect control and ±100 the full control effect; nearly all actives have a fitted effect of over 50% in size
Target sequence (O75164 whole entry, looked up, the tested form may be a part): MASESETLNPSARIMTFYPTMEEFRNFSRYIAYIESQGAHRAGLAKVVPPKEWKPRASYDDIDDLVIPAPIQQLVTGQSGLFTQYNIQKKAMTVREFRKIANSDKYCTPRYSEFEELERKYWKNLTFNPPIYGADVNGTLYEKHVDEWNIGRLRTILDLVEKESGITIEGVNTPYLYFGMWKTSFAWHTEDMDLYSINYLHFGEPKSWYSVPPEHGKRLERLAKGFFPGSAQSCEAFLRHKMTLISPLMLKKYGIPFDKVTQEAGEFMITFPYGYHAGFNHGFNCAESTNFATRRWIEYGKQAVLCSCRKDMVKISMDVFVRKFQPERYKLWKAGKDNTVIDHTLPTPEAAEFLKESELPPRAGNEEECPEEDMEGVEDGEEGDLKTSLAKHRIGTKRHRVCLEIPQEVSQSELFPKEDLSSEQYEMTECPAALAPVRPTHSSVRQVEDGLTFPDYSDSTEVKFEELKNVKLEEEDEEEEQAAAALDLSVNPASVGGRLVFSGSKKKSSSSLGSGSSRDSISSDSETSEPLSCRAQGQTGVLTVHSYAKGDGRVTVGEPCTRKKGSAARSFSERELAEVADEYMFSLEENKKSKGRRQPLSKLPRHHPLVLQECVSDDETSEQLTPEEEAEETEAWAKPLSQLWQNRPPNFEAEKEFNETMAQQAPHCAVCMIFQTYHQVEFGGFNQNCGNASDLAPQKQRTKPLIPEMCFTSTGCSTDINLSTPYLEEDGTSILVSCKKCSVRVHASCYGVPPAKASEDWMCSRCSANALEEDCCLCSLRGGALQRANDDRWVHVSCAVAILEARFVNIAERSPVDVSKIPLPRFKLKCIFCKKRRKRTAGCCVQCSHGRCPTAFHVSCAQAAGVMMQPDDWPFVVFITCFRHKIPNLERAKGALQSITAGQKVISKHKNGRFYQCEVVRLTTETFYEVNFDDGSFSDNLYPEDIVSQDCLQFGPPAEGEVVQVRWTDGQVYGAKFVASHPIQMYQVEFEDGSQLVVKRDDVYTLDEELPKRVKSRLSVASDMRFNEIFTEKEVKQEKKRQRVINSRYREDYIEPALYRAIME
G9a inh: blocks human histone lysine methyltransferase G9a; Q96KQ7; G9a H3K9 monomethylation, AlphaScreen, 2 h; Potency, µM (series often up to 102 µM), without a hit: at the highest dose activity, negative = inhibition, most hits filed as inhibitors; actives 8.8% (n = 350,000); AID 504332; further: on the % scale 0 is the no-effect control and ±100 the full control effect; nearly all actives have a fitted effect of over 75% in size
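G9a (20 nM) was preincubated 15 min with compound, then reacted 2 h at room temperature with 500 nM biotin-H3K9 peptide and 20 µM SAM. Monomethyl-H3K9 detected by AlphaScreen using anti-H3K9me1 antibody.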
Sfp inh: blocks B. subtilis Sfp PPTase activity | Q9F4F7 | Potency, µM, for the others: largest response in the series, negative = inhibition, most hits filed as inhibitors | AID 1490 | actives 3.5% (n = 310,000) | Biochemical Sfp PPTase activity, qHTS;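 further: the enzyme is Sfp with the accession as filed and its product quenches rhodamine fluorescence; 0% = enzyme reaction without inhibitor and -100% = no enzyme wells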
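Compounds were incubated with enzyme (final 15 nM) for 15 min at room temperature before substrate addition started the reaction. Fluorescence at 525 nm excitation, 598 nm emission was recorded immediately and after 30 minutes.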
BAZ2B inh: inhibitors of human BAZ2B bromodomain | Potency, µM (top dose mostly 114 µM), inactives show at the highest dose activity change, negative = inhibition, actives largely listed as inhibitors | Q9UIF8 | actives 4.4% (n = 360,000) | AlphaScreen BAZ2B-H3K14Ac peptide displacement; further: on the % scale 0 is the no-effect control and ±100 the full control effect; nearly all actives have a fitted effect of over 60% in size
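Multi-concentration screen (max 110 uM) measuring displacement of acetylated histone H3 peptide from BAZ2B by AlphaScreen, using 50 nM protein, 50 nM peptide and 10 ug/mL streptavidin donor plus Ni-chelate acceptor beads.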
HP1b chromo inh: blocks HP1-beta chromodomain binding to methylated histone tails; P83916; AlphaScreen HP1-beta / biotin-H3K9me3 peptide binding; Potency, µM (doses to about 114 µM), for the others: top-dose activity change, negative = inhibition, hits mostly inhibitors; actives 0.56% (n = 390,000); further: nearly all actives have a fitted effect of over 70% in size
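Compound inhibition of the preformed complex between 50 nM HP1-beta and 50 nM biotinylated H3K9me3 peptide was read by AlphaScreen. Buffer was PBS pH 7.4 with 0.01% Tween-20. Incubations ran 30 min at room temperature, with 10 ug/mL donor/acceptor beads.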
Active calls of the source: *; ? = inconclusive; . = no result shown; ! = not active in a repeat; [ ] = remark or other dose. Sampled rows, rich in hits. Any-hit rate of the full collection: about 12%. The call rests on the fitted dose curve; in most records, active means well fitted curve in the direction sought with a large enough effect; inconclusive means small, poorly fitted or top-dose-only effect, or another doubt; inactive means no such curve, though single readings can be large; an effect the other way counts as inactive or inconclusive. Potency means the concentration at half of the fitted maximal effect.

SMILES	JMJD2A Tudor	G9a inh	Sfp inh	BAZ2B inh	HP1b chromo inh
COc1ccccc1NC(=O)C1=C(C)NC(=O)NC1c1ccccc1F (stereo not drawn)	-6%	-30%	6%	10%	37%
CC(=O)c1cccc(CN2CCN(CC(C)C)C(CCO)C2)c1 (stereo not drawn)	-10%	11%	-11%	4%	18%
O=C(Nc1ccc(Cl)cc1)c1ccc2oc(=O)n(Cc3ccccc3)c2c1	9%	37%[59 µM]	.	-16%	34%
CCc1nnc2c(NCCc3ccc(OC)c(OC)c3)nc3ccccc3n12	32µM*!	4%	6%	?	10%
CN(C(Cc1ccc(OS(=O)(=O)c2cccc3cnccc23)cc1)C(=O)N1CCN(c2ccccc2)CC1)S(=O)(=O)c1cccc2cnccc12 (stereo not drawn)	.	16µM*!	8%	.	.
O=C1CCCC(O)=C1N=Nc1ccc2c(c1)OCO2	?	19%[59 µM]	7%	?	-30%
Cc1ccc(Nc2c(-c3ccccn3)nc3ccc(C)cn23)cc1	45µM*	?	-6%	.	8%
CC1CCCCN1C(=O)COC(=O)CSc1ccc(C(N)=O)cc1[N+](=O)[O-] (stereo not drawn)	-2%	.	.	.	45%
CCN1CCN(CC(=O)N/N=C/c2cc(Br)cs2)CC1	4µM*	.	79µM*	25µM*	?
CCOc1ccccc1C1CC(=O)Oc2c1c(=O)n(C)c1ccccc21 (stereo not drawn)	5%	8%[59 µM]	.	-15%	25%
O=C(NCc1ccco1)C(=S)N1CCCC1	0%	32µM*	35%	-13%	18%
Cc1cc2cccc(C)c2nc1SCC(=O)NC1CCCCC1	-9%	-5%	23%	-3%	2%
CN1/C(=C\C=N\O)C(C)(C)c2ccccc21	-6%	-1%	12%	-15%	29%
COc1ccc(-n2c(=O)c3c4c(sc3n(Cc3cccc(F)c3)c2=O)CN(C(C)=O)CC4)c(OC)c1	.	25%[0.0925 µM]	4%	-16%	.
O=C(CSc1ncccn1)Nc1ccc(Cl)c(S(=O)(=O)N2CCOCC2)c1	-7%	.	.	.	26%
Cc1ccc[n+](-c2nc3ccccc3nc2C(=C=[N-])C#N)c1	-6%	50µM*!	-17%	?	6%
CCOc1ccc(NC(=S)N2CCc3cc(OC)c(OC)cc3C2COc2ccc3c(C)cc(=O)oc3c2)cc1 (stereo not drawn)	-16%	5%	-2%	-19%	22%
O=C(O)c1ccc(N/N=C/c2ccc(-c3cc(Cl)ccc3Cl)o2)cc1	40µM*	-39%	-26%	79µM*	-8%
O=C(Nc1ccc2c(c1)OCO2)c1ccc(N2CCCC2)c([N+](=O)[O-])c1	?	10µM*	-3%	35µM*	?
CN(Cc1ccccc1C#N)S(=O)(=O)c1cccs1	-4%	-9%	-6%	5%	38%
Cn1c(CCC(=O)O)nc2cc(S(=O)(=O)N3CCCC3)ccc21	-14%	.	.	.	4%[57 µM]
Cc1cccc(C(=O)Nc2ccc(N3CCC(CCN4CCOCC4)CC3)c(C(=O)O)c2)c1	-25%	-6%[12.7 µM]	.	32µM*	16%
COc1ccc([N+](=O)[O-])cc1-c1[nH]c(-c2ccc(C(=O)O)cc2)nc1-c1ccccc1	?	?	21%	?	-5%
O=c1cc2c(n[nH]1)CCCC2	56µM*	?	6%	?	22%
O=C(c1ccc(Cl)cc1)c1c[nH]c(C(=O)NNc2ccccc2)c1	-12%	20µM*	25%	-31%	34%
SMILES	JMJD2A Tudor	G9a inh	Sfp inh	BAZ2B inh	HP1b chromo inh
Cc1ccc(-n2c(C)cc(C3N=C(N)Nc4nc5ccccc5n43)c2C)c(C)c1 (stereo not drawn)	40µM*	5%[12.7 µM]	?	40µM*	?
Cc1cccc(Oc2coc3cc(OC(=O)c4cncc(Br)c4)ccc3c2=O)c1	0%	?	-21%	6%	30%
NNc1nc2sc3c(c2c(=O)n1C1CCCCC1)CCN(Cc1ccccc1)C3	6%	50µM*	6%	-35%	23%
COc1ccc(C(C(=O)NC2CCCC2)N(CC2CCCO2)C(=O)Cc2cccs2)cc1OC (stereo not drawn)	-10%	5%	8%	-16%	27%
Fc1ccccc1N1CCN(C(c2ccccn2)c2nnnn2C2CCCCC2)CC1 (stereo not drawn)	-28%	14µM*	-23%	79µM*	16%
CCOC(=O)c1c(NC(=O)CSc2nc3ccc(OC)cc3[nH]2)sc2c1CC(C)(C)NC2(C)C	?	50µM*	.	-4%	-13%
CC1=NN(c2ccccc2C(=O)O)C(=O)C1N=Nc1ccccc1 (stereo not drawn)	?	45µM*	3%	?	?
COc1ccc(C2(O)C(=O)Nc3ccc(C)cc32)cc1OC (stereo not drawn)	-5%	23%[2.33 µM]	14%	-1%	19%
Cc1ccn(Cc2n[nH]c(=S)n2Cc2ccccc2)n1	8.9µM*	3.2µM*	11%	0%	20%
COC(=O)c1c(NC(=O)CCCOc2ccc(C)cc2)sc2c1C(C(=O)OC)CC2 (stereo not drawn)	-23%	1.1µM*	.	?	?
Cc1cc(-c2n[nH]c(=S)n2/N=C/c2c[nH]c3ccccc23)n[nH]1	10µM*	0.79µM*	-29%	-22%	11%
Cc1ccc(CN2CCN(/N=C\c3cccc([N+](=O)[O-])c3)CC2)cc1	45µM*	28µM*	-6%	28µM*	35µM*
CCOC(=O)c1c(S(=O)(=O)NCCCc2ccco2)c(C)n(C)c1C	?	45µM*	-18%	56µM*	-5%
O=C(COC(=O)Cc1ccccc1F)Nc1ccc(Cl)cn1	20µM*	-30%	6%	12%	-11%
O=[N+]([O-])c1cccc2c[nH]nc12	.	.	-23%	.	.
O=C1c2ccccc2C(=O)N1Nc1ccccc1	-10%	0%[0.0925 µM]	2%	8%	27%
O=C(COc1ccc(Cl)cc1Br)N1CCN(S(=O)(=O)c2ccccc2)CC1	-12%	13%	1%	-7%	17%[57 µM]
CN1CCN(c2ccccc2NC(=O)c2ccc(N3CCCCC3)c([N+](=O)[O-])c2)CC1	50µM*	?	?	40µM*	?
CCn1c(=O)c2sccc2n2c(CCCC(=O)Nc3ccc(C)cc3)nnc12	10%	4%[59 µM]	.	-27%	43%
Cc1ccc(-c2[nH]ncc2CNC(C)c2ccccc2)cc1 (stereo not drawn)	4.5µM*	.	.	.	?
Cc1nc(-c2ccc(S(=O)(=O)N3CCCN(CCc4ccccc4)CC3)s2)cs1	?	50µM*	-10%	56µM*	-8%
Cc1cc(=O)oc2c(CN3CCN(CCO)CC3)c(O)ccc12	-10%	13%	3%	-4%	55%
Cn1c(N)c(C(=O)Nc2cccc(Cl)c2)c(=O)n(C)c1=O	-3%	25%	3%	11%	9%
